Screens: PubChem BioAssay, National Center for Advancing Translational Sciences (NCATS)
An excerpt weighted towards active compounds, which were near 11% of everything screened.
ALDH1A1 inh – blocks purified human ALDH1A1 activity; P00352; Purified ALDH1A1, NADH fluorescence, propionaldehyde substrate; Potency, µM (doses to about 75.3 µM), hits mostly inhibitors; 220,000 compounds, 7.3% hits; active = well fitted inhibition curve with a large enough effect, not every such curve was filed as active; inconclusive = small, poorly fitted or top-dose-only effect, or another doubt; inactive = no such curve, though single readings can be large or run the other way
HPGD block – HPGD (human) dehydrogenase inhibition; AID 894; P15428; purified HPGD, NADH fluorescence kinetic, PGE2 substrate; Potency, µM, hits mostly inhibitors; 150,000 compounds, 4.3% hits; active = well fitted inhibition curve with a large enough effect, not every such curve was filed as active; inconclusive = small, poorly fitted or top-dose-only effect, or another doubt; inactive = no such curve, though single readings can be large or run the other way
Target sequence (P15428 whole entry, looked up): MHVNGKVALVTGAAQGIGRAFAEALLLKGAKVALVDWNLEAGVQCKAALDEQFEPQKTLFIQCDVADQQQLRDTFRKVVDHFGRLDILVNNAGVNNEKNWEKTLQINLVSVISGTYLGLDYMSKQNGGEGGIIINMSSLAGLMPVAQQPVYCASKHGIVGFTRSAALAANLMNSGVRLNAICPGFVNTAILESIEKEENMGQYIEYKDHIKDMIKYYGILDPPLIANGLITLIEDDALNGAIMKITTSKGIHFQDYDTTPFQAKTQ
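NADH formation kinetics: reaction with 30 uM PGE2 and 1 mM NAD+ (final), 20 nM enzyme, Tris-HCl pH 8 with Tween 20, after 15 min compound preincubation at room temperature. Fluorescence change, last versus first of five reads.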
ALOX12 inhib – blocks human 12-lipoxygenase activity | Potency, µM (highest dose often 57.1 µM), hits mostly inhibitors | P18054 | purified 12-hLO, xylenol orange hydroperoxide absorbance | 150,000 compounds, 0.12% hits; note: nearly all actives have a fitted effect of over 55% in size
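Purified human 12hLO (150 nM final) was preincubated with compounds for 15 min at room temperature in 25 mM Hepes pH 7.0, 0.01% Triton X-100, then reacted with 40 uM arachidonic acid for 30 min. Hydroperoxide was detected with ferrous iron/xylenol orange.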
PNC inhibitor – blocks assembly of the perinucleolar compartment; PC3M PTB-GFP, PNC prevalence imaging, 16 h; active compounds read low; activity change (PNC), negative = inhibition, % at 10 µM; AID 2417; 140,000 compounds, 3.1% hits;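 active = readout at or below -70, meaning at least 70% loss of cells showing the perinucleolar compartment, a nuclear body marking cancer cells; inconclusive = readout between -30 and a set limit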
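Read-out is percentage of cells bearing a perinucleolar compartment, from automated 20x imaging of fixed, Hoechst-stained PC3M PTB-GFP cells. Cells were seeded 4 h, then exposed 16 h to compound (23 nl of library stock) in duplicate plates.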
IMPase inh – membrane-permeable compound that blocks inositol monophosphatase; inhibition (IP1 accumulation), % at 46.1 µM; AID 901; 120,000 tested, under 10 active; CHO-M1 cells, IP1 accumulation, HTRF TR-FRET ratio; active = well fitted curve in the direction sought with a large enough effect in the signal ratio, not every such curve was filed as active; inconclusive = small, poorly fitted or top-dose-only effect, or a change in a side signal; inactive = no such curve, though single readings can be large or run the other way; the % refers to the signal ratio;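 note: cells stimulated with carbachol in lithium chloride buffer; higher means more IMPase inhibition seen as more IP1 and lower FRET ratio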
Target sequence (P97697 whole entry, looked up): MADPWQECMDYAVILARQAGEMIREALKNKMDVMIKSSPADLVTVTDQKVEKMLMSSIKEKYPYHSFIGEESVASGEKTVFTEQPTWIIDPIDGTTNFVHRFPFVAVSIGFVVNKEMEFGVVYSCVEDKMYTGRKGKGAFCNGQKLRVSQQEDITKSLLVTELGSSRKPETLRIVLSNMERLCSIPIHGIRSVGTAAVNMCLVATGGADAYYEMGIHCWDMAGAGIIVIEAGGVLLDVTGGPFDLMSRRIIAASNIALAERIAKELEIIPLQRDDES
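Measured: the HTRF emission ratio (665/620 nm) plus the 620 nm donor channel, each fitted to the Hill equation to give AC50. Cells were CHO-M1 given compounds up to 46 uM and a 30 min carbachol stimulation at 37C.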
IMPase Li inh – cell-permeable IMPase inhibitors with lithium potentiation | CHO-M1 cells, IP1 TR-FRET (IP-One), carbachol + lithium | AID 1457 | 210,000 compounds, 0.35% hits | Potency, µM (highest dose often 59.4 µM), most hits filed as inhibitors;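 note: IP1 builds up when IMPase is blocked and the TR-FRET signal falls; nearly all actives have a fitted effect of over 50% in size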
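Steps: plate 2000 CHO-M1 cells per well and culture 16–30 h; add compound and lithium; incubate 30 min, 37C; add d2-IP1 tracer and Eu cryptate anti-IP1 antibody in lysis buffer; read after 10 min at room temperature.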
Hits are given with their value; . = inactive; ? = inconclusive; / = not tested or not shown; [ ] = dose if it differs, or a comment. Unless noted, calls come from the whole dose curve; as a rule, active = well fitted curve in the direction sought with a large enough effect; inconclusive = small, poorly fitted or top-dose-only effect, or another doubt; inactive = no such curve, though single readings can be large; an effect the other way counts as inactive or inconclusive.

SMILES	ALDH1A1 inh	HPGD block	ALOX12 inhib	PNC inhibitor	IMPase inh	IMPase Li inh
COc1ccc(N(CC(=O)NCc2ccc(C)cc2)S(=O)(=O)c2c(C)nn(C)c2C)cc1	25µM	.	.	?	/	.
O=C(NCc1ccc(F)cc1)c1cc2c(s1)CCCC2	?	.	.	?	.	.
CCCCS(=N)(=O)CC[C@H](N)C(=O)O (stereo partly specified)	.	.	/	/	/	.
CC[C@H](C)[C@H](NC(=O)[C@H](CCCN=C(N)N)NC(=O)[C@H](CCCN=C(N)N)NC(=O)[C@H](CC(C)C)NC(=O)[C@H](Cc1ccccc1)NC(=O)CNC(=O)CN)C(=O)N[C@@H](CCCN=C(N)N)C(=O)N1CCC[C@H]1C(=O)N[C@@H](CCCCN)C(=O)N[C@@H](CC(C)C)C(=O)N[C@@H](CCCCN)C(=O)O	.	/	/	/	/	.
CC(C)C(=O)N(c1ccc(F)cc1)C1C=CS(=O)(=O)C1 (stereo unspecified)	28µM	/	.	.	.	/
O=C(c1ccncc1)c1ccc(NS(=O)(=O)c2ccc(Br)s2)cc1	.	28µM	.	.	.	.
Cc1ccc(/C=C2\CCCC3=C2NC(=S)NC3c2ccc(C)cc2)cc1 (stereo unspecified)	?	31.6µM	?	.	/	.
Cc1ccc(/C=C2\NC(=S)NC2=O)cc1[N+](=O)[O-]	.	/	/	/	/	.
CC(C)c1nnc(SCC(=O)Nc2ccc3c(c2)OCO3)n1C	.	.	.	-100	.	.
O=C1CC(c2ccco2)CC2=C1C=Nc1ccccc1N2 (stereo unspecified)	2µM	.	.	?	.	.
COc1ccc(/C=N\NC(=O)O)cc1	.[13.5 µM]	.	.[11.4 µM]	/	/	.
CCc1ccc(S(=O)(=O)c2nnn3c2nc(NCCNC(C)=O)c2ccccc23)cc1	?	/	/	/	/	.
CC1Cc2ccccc2N1C(=O)COC(=O)Cn1nnc(-c2ccccc2)n1 (stereo unspecified)	0.71µM	.	.	.	.	.
CCNc1ncc2nc(C)c(=O)n(Cc3cccc(OC)c3)c2n1	?	?	.	/	/	.
CC(C)c1nc(SCC(=O)c2ccc(F)cc2)c2ccccc2n1	20µM	/	/	/	/	.
Clc1ccc(OCCCc2nc(-c3cccnc3)no2)c(Cl)c1	.	/	.	.	.	/
CCCCC(CC(O)COCC(C)C)C(=O)NNC(=S)Nc1ccccc1 (stereo unspecified)	10µM	.	.	?	.	.
COc1ccccc1CNc1ncnc2ccc(-c3ccc(N(C)C)cc3)cc12	?	?	.	/	/	.
COc1ccc(OC)c(NC(=O)[C@H]2CC=CC[C@H]2C(=O)O)c1	.	.	.	.	.	.
c1cncc(-c2nnc3n2CCC3)c1	.	.	.	.	.	.
C=CCNC(=S)Nc1sc2c(c1C(=O)OCC)CC(C)(CC)OC2 (stereo unspecified)	?	.	.	-100	/	.
COc1cc(C(=O)NNC(=O)NC2CCCCC2)cc(OC)c1OC	.	.	.	-119.9	.[1.84 µM]	.
O=S(=O)(Nc1ccc2c(c1)OCCO2)c1ccc(F)cc1	.	.	.	.	.	.
O=C(CN(CC1CCCO1)C(=O)CCC(=O)Nc1ccccn1)NCc1ccccc1 (stereo unspecified)	.	.	.	-100.0	.	.
COc1cc2c(cc1OC)CN(CC(=O)Nc1cccc(C)c1)CC2	.	.	.	.	?	.
SMILES	ALDH1A1 inh	HPGD block	ALOX12 inhib	PNC inhibitor	IMPase inh	IMPase Li inh
CC(C)(C)S(=O)(=O)/C(C#N)=C/c1sccc1C1OCCO1	7.9µM	/	/	/	/	/
CNC(=O)C1C(=S)NC(N)=C(C#N)C1c1ccccc1 (stereo unspecified)	18µM	.	?	.	.	.
Cc1c(C(=O)OCC(=O)Nc2ccc(C(N)=O)cc2)cccc1[N+](=O)[O-]	?	/	/	/	/	.
COc1ccccc1Cn1c(=S)[nH]c2cc(C(=O)NCCN3CCOCC3)ccc2c1=O	20µM	/	.	?	?	/
CC(C)CCOc1ccc(C(=O)CCNC(C)C(=O)O)cc1 (stereo unspecified)	0.13µM	.	.	.	.	.
O=C(O)c1cccc(-c2ccc(/C=N/NC(=O)c3cccnc3)o2)c1	?	?	.	-83	/	.
CC(=O)N/C(=C/c1ccc(OS(=O)(=O)c2ccc(C)cc2)cc1)C(=O)NCCO	.	.	.	.	/	.
Cc1ccc(S(=O)(=O)N(C)C)cc1NC(=S)NC12CC3CC(CC(C3)C1)C2	?	/	.	.	.	/
Cc1ccc(C(=O)CCNc2ccccc2)o1	15.8µM	.	.	.	.	.
Cc1ccccc1Br	?	.	.	/	/	.
C/C(=N\NC(=O)c1ccc(N(C)C)cc1)c1ccc(C)c(C)c1	14µM	/	.	.	.	/
Cc1ccc(N2C(S)=C(C#N)C(=O)NC2c2ccco2)cc1 (stereo unspecified)	?	/	/	/	/	.
CN(C)/N=C/C=C1\CC/C(=C\c2ccc(Br)cc2)C1=O	.	.	.	.	.	.
COc1ccc(/C=N/N2C(=O)C3C4C=CC(CC4)C3C2=O)c(OC)c1 (stereo unspecified)	2.24µM	/	/	/	/	.
O=C1NC2(CCCc3ccccc32)C(=O)N1CCOc1ccc(Br)cc1 (stereo unspecified)	.	16µM	.	.	.	.
COC(=O)c1[nH]c2cccc(OC)c2c1NC(=O)CN1CCOCC1	?	.	.	?	?	.
